Only some compounds are listed: those with a hit (about 13% of all), similar ones and a draw of the others.
Lmaj promast: inhibitors of Leishmania major promastigote growth; Leishmania major promastigotes, resazurin fluorescence viability; inhibition, % at 10 µM; 9% of 200,000 active; AID 1063; in the data active = inhibition above about 50%;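 note: promastigotes grown with compound for 44 hours at 28 °C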
RAM network inh: yeast RAM network inhibition; S. cerevisiae dse1pr::URA3 reporter, 5-FOA growth OD615, 2 d; analog-sensitive cbk1-as2 kinase mutant strain; AID 868; inhibition, % at 50 µM; 1.8% of 190,000 active;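 active = inhibition above a set limit, 3 SD over mean compound inhibition, cut at about 8.4% in these data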;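 note: 0% = DMSO-only wells with no growth and 100% = 10 µM 1-NA-PP1 full growth; inhibition rescues growth on 5-FOA so higher OD means more RAM inhibition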
CHOP inhibitor: CHOP inhibition in unfolded protein response; CHO-K1 CHOP-promoter luciferase, tunicamycin-induced, 15-18 h; inhibition, % at 10 µM; 3.8% of 220,000 active;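 active = compounds that reduced the stress-induced luciferase reporter signal by more than about 70% of percent inhibition, limit read from the data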;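 note: 0% = tunicamycin plus vehicle and 100% = wells without tunicamycin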
WT yeast gro inh: growth inhibition of WT yeast, mitochondrial fusion screen. AID 1362. mitochondrial fusion phenotypic screen, WT strain. inhibition, % at 10 µM. 2.1% of 190,000 active; in the data active = inhibition above about 58%; tested in S. cerevisiae
* hit, by the source's call; / = no result given.

SMILES | Lmaj promast | RAM network inh | CHOP inhibitor | WT yeast gro inh
Cc1cc(C)c(S(=O)(=O)c2ccccc2C)c(Cl)n1 | 101* | 2 | 30 | 18
O=c1c2c(nc3nc(NCc4ccccc4Cl)[nH]n13)CCC2 | -7 | 0 | -4 | -5
COc1ccc(S(=O)(=O)N2CCOCC2)cc1NC(=O)CSc1nnc(C2CC2)n1N | -4 | 1 | 9 | 6
CC1CN(S(=O)(=O)c2cccc(-c3csc(-c4ccccc4)n3)c2)CC(C)O1 (centres undefined) | 97* | 5 | 42 | 34
Cc1n[nH]c(=S)n1/N=C/c1ccc(OCc2ccc(Cl)cc2)cc1 | 4 | 4 | -47 | 24
O=C(NCCNC1CCC(c2ccccc2)CC1)c1cccs1 (centres undefined) | 94* | 1 | 12 | 7
CCOc1ccccc1N1CCN(Cc2ccc(OC)c(OC)c2)CC1 | 1 | 0 | 15 | -3
COc1cccc(N=C2C(=O)N3CCCc4cccc2c43)c1 | 26 | 0 | 11 | -4
Cc1ccccc1NC(=S)NCCc1c[nH]c2ccccc12 | 81* | 0 | -2 | -4
Cc1oc(-c2ccc(Cl)cc2)nc1CN1CCC(C(=O)N2CCc3ccccc3C2)CC1 | 32 | 2 | 91* | 33
CCN(CC)c1ccc2cc(NC(=O)CCC(=O)O)c(=O)oc2c1 | -10 | 0 | 88* | 35
NCCc1c(-c2ccccc2)n(-c2ccccc2)c2ccccc12 | 101* | 1 | -9 | 87*
N#C/C(=C\c1ccc(Sc2nc3ccccc3[nH]2)o1)c1ccccc1 | 19 | 3 | 57 | 37
CSC1=NCCN1C(=O)c1cccs1 | 6 | -1 | 19 | -3
CCOc1ccc(S(=O)(=O)NN2Cc3ccccc3C2=N)cc1 | 0 | 0 | -20 | -7
Clc1ccc(Cn2c(/C=C/c3ccco3)nc3ccccc32)cc1 | 50* | 1 | -4 | 76*
CCSc1nnc(NC(=O)COc2ccc3ccccc3c2)s1 | -9 | 5 | 65 | 84*
CCOC(=O)C1=C(CC)Nc2ccccc2N=C1NC(=O)c1ccc(S(=O)(=O)N2CCCC2)cc1 | 11 | 1 | 12 | -9
CC(C)N(CC#CCC(O)(c1ccccc1)c1ccccc1)C(C)C | 88* | 1 | 6 | -5
O=C(c1ccc(Br)o1)N(Cc1ccccc1)c1ccccn1 | 1 | 1 | -2 | 0
CCOc1ccccc1NC(=O)c1cc(SC)ccc1Cl | -3 | 4 | 17 | 25
CCCC(=O)Nc1ccc(C(=O)Nc2cc(C(F)(F)F)ccc2Cl)cc1 | 1 | 3 | 73* | -6
O=C(NCC1CCCO1)c1ccc(NS(=O)(=O)c2ccccc2)cc1 (centres undefined) | -6 | 0 | 12 | 9
CCOC(=O)C1=C(C)NC(=S)NC1c1ccc(-c2cccc(Cl)c2C)o1 (centres undefined) | 10 | 5 | 75* | 12
O=C(Nc1ccccc1C(F)(F)F)c1ccc(CN2CCC(Cc3ccccc3)CC2)cc1 | 64* | 0 | 60 | 30
SMILES | Lmaj promast | RAM network inh | CHOP inhibitor | WT yeast gro inh
CCCc1ccc(OCc2ccc(C(=O)N3CCN(c4ccccn4)CC3)o2)c(OC)c1 | 4 | 0 | 79* | 33
O=C(NNc1cc(Cl)ccc1Cl)C1CCC1 | / | / | 24 | /
COc1ccc(NC(=O)C(C)Sc2nnc3c4c(nc(-c5ccc(OC)cc5)n23)CC(C)(C)OC4)cc1 (centres undefined) | 7 | 5 | 30 | -7
COc1ccc(NC(=O)COC(=O)CCCN2C(=O)c3ccccc3C2=O)cc1Cl | -3 | 2 | -14 | 7
Cc1ccc(S(=O)(=O)N(C)CC(=O)OCC(=O)N2CCN(c3ccccc3)CC2)cc1 | 35 | 8.7* | 37 | -22
Cc1ccc(NCCC(=O)c2cccs2)cc1 | 72* | 1 | -30 | -10
CC(C)NCC#CCOc1ccc(Cl)cc1 | 6 | 3 | 7 | 18
COC(=O)CN1C(=S)N(c2ccc(Cl)cc2)C(=O)C1CC(=O)Nc1ccc(F)cc1 (centres undefined) | -4 | 0 | 29 | 27
COc1ccc(C(=O)N(C)C2CCN(C)CC2)cc1S(=O)(=O)Nc1cc(Cl)ccc1Cl | / | / | -1 | /
COc1ccc2ccc3c(c2c1)N=CC1(O3)N(C)c2ccccc2C1(C)C (centres undefined) | 24 | 1 | 45 | 78*
C=CCc1cc(Cl)ccc1OCCCNC(C)CC (centres undefined) | 100* | 0 | 11 | 11
O=C(O)c1ccc(N2CCCCC2)cc1 | -9 | 0 | -11 | -2
Cc1ccc(-c2nc3ccccc3o2)cc1NC(=S)NC(=O)c1cc2ccccc2o1 | 2 | 2 | 85* | -7
CCN(CC)CCNC(=O)c1cc2cc(Br)ccc2s1 | 96* | 2 | 28 | 4
O=C(NNc1ccc(Cl)cc1)c1cccs1 | / | / | -4 | /
CCN(CC)S(=O)(=O)c1ccc(Cl)c(NC(=O)c2cc(Cl)cc(Cl)c2)c1 | -4 | 3 | 89* | -9
